Here are results for 87 compounds from PubChem BioAssay AID463075 (University of Pittsburgh Molecular Library Screening Center, 2010).

Several values for one entry are separate records, joined by “and”; a condition that tells them apart may be missing. Equal values may be shown once. Out of some 220,000 compounds screened, about 150 (0.068%) were called active. The sample holds actives, similar compounds and a random draw of the others, so the mix is not that of the screen.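 Rule for the calls: active = activation, meaning protection from cell death, of at least 50% relative to plate controls; inactive = activation below 50%.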

A short description of this experiment: rescue of FADD-deficient Jurkat cells from TNF-alpha death – single concentration, primary screen (AID 463075).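 Note: necroptosis triggered by 40 ng/mL TNF-alpha added together with compound.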 As to conditions: Jurkat FADD-/- TNF necroptosis rescue, ATP luminescence, 24 h; at 10 µM; stronger effect = higher value; 0 = TNF only, 100 = no-TNF cells.
In the case of `CCOC(=O)/C(=N\Nc1cc(Cl)ccc1Cl)N1CCN(C)CC1`, the activation (protection from cell death) is 7.63% (inactive). For `C/C(CCc1ccccc1)=N\NC(=O)c1ccc(CN2CCOCC2)cc1`, the activation (protection from cell death) was 0.488% (inactive). `O=C(O)c1ccccc1-c1ccccc1C(=O)NCc1cccnc1`: the activation (protection from cell death) was 0.395% (inactive). With `COc1cccc(OCCCN2CCCCCC2)c1` the figure was 1.03% (inactive); with `O=C(Cc1c(F)cccc1Cl)Nc1ncc([N+](=O)[O-])s1`, 59.9% (active).

In the case of `Cc1ccc(C(=O)/C=C/Nc2ccc(S(=O)(=O)Nc3onc(C)c3C)cc2)cc1`, the activation (protection from cell death) is 1.49% (inactive).

For the compound `S=C(Nc1ccc(Br)cc1Cl)NC1CCN(Cc2ccccc2)CC1`, the activation (protection from cell death) was 1.9% (inactive). The result for `Cc1cccc(C(=O)N2CCc3c([nH]c4ccccc34)C2CC(C)C)n1` (configuration not stated) reads 1.18% (inactive); that for `Cc1c(CN2CCCCC2)c(O)n(CCO)c(=O)c1C#N`, -0.121% (inactive); that for `O=C(CC1C(=O)NCCN1Cc1ccc(-c2ccccc2)cc1)NCc1ccncc1` (configuration not stated), 0.134% (inactive). With `COc1ccc(C(=O)NC2CCN(C(=S)Nc3ccccc3)CC2)cc1` the figure was 0.717% (inactive); with `CN(C(=O)c1c(Cl)cnn1C)C12CC3CC(CC(C3)C1)C2`, -0.801% (inactive); with `COc1ccc(/C(=N\O)c2nccc3cc(OC)c(OC)cc23)cc1OC`, 0.543% (inactive). Regarding `COc1cc(OC)cc(C(=O)NC2CCN(C(=O)N3c4ccccc4Sc4ccccc43)CC2)c1`, the activation (protection from cell death) is -2.58% (inactive). With `CC(NC(=S)NNS(=O)(=O)c1ccc(C(C)(C)C)cc1)c1ccccc1` (configuration not stated) the figure was 5.41% (inactive); with `CCN(CC)C(=O)CSc1nnc(CNc2ccc(F)cc2)n1Cc1ccco1`, 0.256% (inactive). Take `O=C(CSc1nnc(-c2ccncc2)o1)NCc1ccc(Cl)cc1`: the activation (protection from cell death) was 3.12% (inactive).

Take `CCCCS(=O)c1snnc1C` (configuration not stated): the activation (protection from cell death) is -0.406% (inactive). `CC(C)CNC(=O)C(=O)NCc1ccccc1`: the activation (protection from cell death) is 1.96% (inactive).

As to `CCCC(=O)n1nc(NCc2ccc(OC)cc2)nc1NCc1ccc(OC)cc1`, the activation (protection from cell death) is 2.21% (inactive).

For `CCOC(=O)C1=C(c2ccccc2)NC(=S)NC1c1ccc(Cl)cc1` (configuration not stated), the activation (protection from cell death) is -2.28% (inactive). On to `Cc1ccc(O)c(-c2cc(C(=O)NCc3ccccc3)[nH]n2)c1`, for which the activation (protection from cell death) was -18.4% (inactive). Consider `COc1ccc(NC(=O)C2=C(C)NC(=O)NC2c2ccccc2[N+](=O)[O-])cc1` (configuration not stated), for which the activation (protection from cell death) was 0.73% (inactive).

On to `C/C(CC(C)C)=N\Oc1nc(C)cc(C)n1`, for which the activation (protection from cell death) was 1.02% (inactive). With `C=CCCN(Cc1ccccc1)S(=O)(=O)c1ccccc1Br` the figure was -2.9% (inactive); with `C=C1C2C[C@H](O)C(C)(C)[C@@]2(O)[C@H](O)C[C@]23C[C@@](C)(O)[C@H](CC[C@H]12)[C@H]3O` (some centres not stated), 1.07% (inactive); with `CN(C(=O)COc1ncnc2c1cnn2-c1ccccc1)C1CCCCC1`, -0.83% (inactive).

Consider `CCn1c2ccccc2c2cc(NC(=O)C/C(C)=N/NC(=O)c3ccccc3N)ccc21`, for which the activation (protection from cell death) is -9.27% (inactive). The result for `CCOC(=O)C1=NN(c2ccc(Cl)cc2)/C(=C/C2=NCCc3cc(OC)c(OC)cc32)S1` reads -2.32% (inactive); that for `Oc1ccccc1C=NC1CCCCC1N=Cc1ccccc1O` (configuration not stated), 0.233% (inactive); that for `COc1ccc(-c2ccc(CCC(=O)O)n2-c2ccc(O)cc2)cc1`, 0.347% (inactive).

On to `O=C(Cc1cccc2ccccc12)NNC(=O)Nc1ccc(Cl)cc1`, for which the activation (protection from cell death) is 7.05% (inactive). With `O=c1cc(N2CCCCC2)c(-c2ccccc2)nn1Cc1cccc(F)c1` the figure was -0.813% (inactive); with `C=CCNc1nc(N)c(C(=C(C#N)C#N)c2ccccc2)s1`, -6.24% (inactive).

For the compound `c1ccc(C2c3[nH]c4ccccc4c3CCN2Cc2cccn2-c2cccnc2)nc1` (configuration not stated), the activation (protection from cell death) was -0.81% (inactive). With `CN(C)/C=C/C(=O)c1cnc2sccn2c1=O` the figure was -0.24% (inactive). The result for `COc1ccc(CC(=O)NCc2nnc(SCC(=O)Nc3ncc(C)s3)n2C)cc1` reads 1.73% (inactive). As for `C=CCn1c(P(C)(=O)O)nc2ccccc21`, the activation (protection from cell death) is 1.54% (inactive) and 0.149% (inactive). As for `Cc1nn(CC(=O)Nc2ccc3c(c2)OCO3)c(C)c1[N+](=O)[O-]`, the activation (protection from cell death) was 0.0311% (inactive). With `Cc1cc(=O)oc2cc(OCC3CC(c4ccccc4Cl)=NO3)ccc12` (configuration not stated) the figure was -15.7% (inactive); with `Cc1nnc(NCCO)c2ccccc12`, 2% (inactive).

On to `Cc1cc(C(=O)OCC(=O)Nc2ccc(F)c(F)c2)c(C)o1`, for which the activation (protection from cell death) is 3.31% (inactive). With `Cc1ccc(S(=O)(=O)/N=C(/NC(=S)Nc2c(C)n(C)n(-c3ccccc3)c2=O)c2ccccc2)cc1` the figure was 0.616% (inactive). With `CCC(C)n1c(-c2cc(OC)c(OC)c(OC)c2)nc2nc3ccccc3nc21` (configuration not stated) the figure was -16.6% (inactive); with `Cc1cccc(N2CCN(C(=O)/C=C/c3ccco3)CC2)c1C`, -4.02% (inactive); with `Cc1ccc(S(=O)(=O)NCCc2nnc3ccc(SCc4cccnc4)nn23)cc1`, -0.101% (inactive).

Turning to `CCc1ccc(C2C(C#N)=C(N)N(N3CCOCC3)C3=C2C(=O)CC(C)(C)C3)s1` (configuration not stated), the activation (protection from cell death) was 0.137% (inactive). With `COc1ccc(-n2c(SC)nc(O)cc2=O)cc1` the figure was 0.231% (inactive). In the case of `CCOC(=O)C1=C(CC)Nc2ccccc2N=C1NC(=O)c1cccc(S(=O)(=O)N2CCCC2)c1`, the activation (protection from cell death) was -3.1% (inactive). The result for `Cc1cc(C(=O)COC(=O)C2CC2)c(C)n1-c1ccc(F)cc1` reads -0.153% (inactive); that for `CC(C)c1nc(CNC(=O)CC2C(=O)NCCN2Cc2ccoc2)cs1` (configuration not stated), -0.307% (inactive); that for `O=C(NC(Cc1c[nH]c2ccccc12)C(=O)N/N=C/c1ccc(Br)cc1)c1cccs1` (configuration not stated), -2.26% (inactive). The result for `CCCCN(C)CCNC(=O)CSCc1ccc(C)cc1` reads 1.41% (inactive); that for `CCOc1ccc(NC(=O)C2CC(=O)N=C(N)S2)cc1` (configuration not stated), 0.442% (inactive). `COc1ccc(CCN2C(=O)CC(N3CCC(C(N)=O)CC3)C2=O)cc1OC` (configuration not stated): the activation (protection from cell death) is 1.77% (inactive). Consider `Oc1ccc(/C=N/Nc2ccc(C(F)(F)F)cn2)cc1O`, for which the activation (protection from cell death) was 30.8% (inactive). The result for `O=C(NC(=S)Nc1cccc(-c2ccc(CO)o2)c1)c1cccs1` reads -0.171% (inactive).

Consider `CNC(=O)c1c(NC(NC(=O)c2ccco2)C(=O)c2ccc(Cl)cc2)sc2c1CCCC2` (configuration not stated), for which the activation (protection from cell death) is 0.421% (inactive). As for `Cc1nonc1C(=O)N/N=C/c1ccc(O)cc1`, the activation (protection from cell death) was 1.53% (inactive). For the compound `O=C1CC(NNc2ccccc2)C(=O)N1c1cccc(Cl)c1` (configuration not stated), the activation (protection from cell death) was -2.98% (inactive).

As to `CS(=O)(=O)c1ccc2nc(NC(=O)c3ccc(N4CCCC4=O)cc3)sc2c1`, the activation (protection from cell death) was -0.943% (inactive). The result for `CCN(CC(=O)Nc1cccc(S(N)(=O)=O)c1)Cc1nc2ccccc2c(=O)[nH]1` reads 2.32% (inactive); that for `CCN(CC)CCNC(=O)c1ccc(NC(=O)c2c(F)cccc2Cl)cc1`, -0.132% (inactive); that for `COC(=O)c1ccc(CSc2ccccc2C)o1`, 6.63% (inactive). Consider `Cc1nnsc1C(=O)N/N=C/c1ccccc1Cl`, for which the activation (protection from cell death) is 3.7% (inactive). With `CC(=O)Nc1nc2c(s1)C(=O)NCC(C)(C)C2`, the activation (protection from cell death) is 0.16% (inactive). In the case of `O=[N+]([O-])c1ccc(N/N=C2/CCCCC2c2ccccn2)c([N+](=O)[O-])c1` (configuration not stated), the activation (protection from cell death) is 2.74% (inactive). `Cc1ccc(S(=O)(=O)N(C)C)cc1NC(=O)COC(=O)c1c(C)noc1C`: the activation (protection from cell death) was 0.89% (inactive).

With `O=C(Nn1cnc2ccccc2c1=O)c1ccc([N+](=O)[O-])cc1Cl`, the activation (protection from cell death) is -1.3% (inactive). The result for `CC(C)(C)C(=O)N1CCC[C@@]1(CO)C(=O)O` reads 1.03% (inactive); that for `CCc1cccc(CC)c1NC(=S)Nc1ccc2cn[nH]c2c1`, -5.25% (inactive). For `Cc1c([N+](=O)[O-])c(N)nn1C`, the activation (protection from cell death) is 0.221% (inactive). Take `COc1ccc(S(=O)(=O)Nc2ccc(F)cc2)c(C)c1C`: the activation (protection from cell death) was -1.23% (inactive). For the compound `COc1ccccc1C(=O)CSc1cccc[n+]1[O-]`, the activation (protection from cell death) was -0.693% (inactive).

As for `CC(C)Cc1ccc(C(C)C(=N)N)cc1` (configuration not stated), the activation (protection from cell death) is 0.316% (inactive). In the case of `CN1C(C)(C)CC(NC(=O)CCC(=O)NC2CC(C)(C)N(C)C(C)(C)C2)CC1(C)C`, the activation (protection from cell death) is 0.679% (inactive). With `O=c1ccnc(Nc2ccc(Cl)cc2)[nH]1` the figure was 2.1% (inactive). Consider `CCOC(=O)CNC(=O)N1c2ccccc2Sc2ccccc21`, for which the activation (protection from cell death) is -1.84% (inactive). For `COc1cc(OC)cc(/C(N)=N/O)c1`, the activation (protection from cell death) was 4.62% (inactive). The result for `COc1ccc(OCc2cn3c(C)cc(C)nc3n2)cc1` reads 1.17% (inactive); that for `CC(=O)Nc1ccn(Cc2c(F)cccc2Cl)n1`, 88% (active). The result for `CCOc1ccccc1NC(=O)C12CC3CC(C1)CC(c1ccc(C)cc1)(C3)C2` reads -1.89% (inactive).

On to `CCc1ccccc1NC(=O)CN(c1ccc(OC)cc1OC)S(=O)(=O)c1ccccc1[N+](=O)[O-]`, for which the activation (protection from cell death) was 0.342% (inactive). Regarding `CCN=c1sc(C(=O)Nc2ccccc2)c(C)n1CC`, the activation (protection from cell death) is 1.57% (inactive).

With `O=C(Nc1ccn(Cc2ccccc2)n1)c1cccc(F)c1`, the activation (protection from cell death) was 3.16% (inactive). Turning to `COc1ccc(S(=O)(=O)N2CCN(C(=O)c3cc(C)oc3C)CC2)cc1`, the activation (protection from cell death) was 2.28% (inactive). For `O=C(O)c1n[nH]nc1-c1ccccc1`, the activation (protection from cell death) was -0.36% (inactive).
